Screening results from PubChem BioAssay.
Most compounds without a hit are left out; they make up all but 4.7% or so of the library.
D1 antagonist: human D1 dopamine receptor antagonism; P21728; HEK293 TREx D1 cells, calcium flux, dopamine EC80; hits give low values; activity change, negative = inhibition, % at 10 µM; actives 3.2% (n = 360,000); in the data active = activity change below about -30%; note: % is set by controls: 0 for no effect and ±100 for the full control effect
Target sequence (P21728 whole entry, looked up): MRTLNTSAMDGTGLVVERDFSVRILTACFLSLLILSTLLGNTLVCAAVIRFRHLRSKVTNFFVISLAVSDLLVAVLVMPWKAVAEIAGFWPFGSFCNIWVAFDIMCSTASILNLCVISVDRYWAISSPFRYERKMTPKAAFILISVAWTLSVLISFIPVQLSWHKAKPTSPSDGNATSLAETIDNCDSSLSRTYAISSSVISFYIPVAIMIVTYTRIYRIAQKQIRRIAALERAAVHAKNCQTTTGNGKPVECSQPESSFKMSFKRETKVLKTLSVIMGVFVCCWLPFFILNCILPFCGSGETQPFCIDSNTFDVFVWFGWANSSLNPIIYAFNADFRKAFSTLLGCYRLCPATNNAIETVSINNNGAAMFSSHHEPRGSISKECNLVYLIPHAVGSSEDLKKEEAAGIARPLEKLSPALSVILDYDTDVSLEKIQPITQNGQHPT
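Tetracycline-induced HEK293 T-REx cells with force-coupled D1 receptor were loaded with a no-wash calcium dye. Compound was added after a 10 s baseline and read kinetically for 180 s; EC80 dopamine was then added and calcium flux followed another 180 s.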
TRHR ag: agonists of human TRH receptor; AID 493084; activation, % at 2 µM; P34981; TRHR cells, calcium flux fluo-8, FDSS agonist mode; actives 0.18% (n = 360,000); note: 0% is about no effect
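TRHR-expressing cells, plated overnight in medium with 10% serum, were loaded with fluo-8 calcium dye at room temperature. After a 10 s baseline, library compound was pin-added and calcium release was recorded kinetically (ex 480/em 530) as agonist response.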
D1 ag: agonists of human D1 dopamine receptor | HEK293 T-REx D1 cells, calcium flux, agonist mode | activation, % at 2 µM | P21728 | AID 504660 | actives 1% (n = 360,000); note: 0% is about no effect
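Agonism was scored from calcium flux recorded over 180 s (1 read/s) after pintool compound addition, following a 10-cycle baseline. Cells were inducible force-coupled HEK293 TREx D1, plated overnight at 30 C and loaded with no-wash calcium dye.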
TRHR PAM: TRH receptor (human) allosteric enhancement; P34981; enhancement, % at 2 µM; actives 0.66% (n = 360,000); TRHR cells, fluo-8 calcium fluorescence, EC20 TRH enhancement; in the data active = enhancement above about 30%; note: 0% is about no effect
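TRHR-expressing cells loaded with fluo-8 calcium dye were read kinetically (ex 480/em 530) during compound addition, then stimulated with an EC20 of TRH (10 nM final). Enhancement of the Gq-mediated intracellular calcium response was scored.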
D1 potentiator: potentiators of human D1 dopamine receptor; AID 504651; potentiation, % at 10 µM; actives 0.036% (n = 360,000); HEK293 TREx D1 cells, calcium flux, dopamine EC20 potentiation; in the data active = potentiation above about 30%; note: 0% is about no effect
* = called active by the depositor; nt = not tested or not shown; ! = repeats disagree. Cut-off read from the data, not from the text of the source, unless noted: active = activation above about 30%; inactive = the rest.

SMILES	D1 antagonist	TRHR ag	D1 ag	TRHR PAM	D1 potentiator
COc1ccc(NC(=O)CCSc2nc(-c3ccco3)cc(C(F)(F)F)n2)cc1	-14.8	-0.3	2.6	-0.2	-8.2
Cn1c(=O)n(C)c2cc([N+](=O)[O-])c(N3CCN(C(=O)c4ccc(Cl)cc4)CC3)cc21	-56.9*	0.1	1.8	-1.4	-1.2
Cc1cccc(NC(=O)Cn2c(SCC(=O)NCc3ccccc3)nc3ccccc32)c1C	-13.6	0.0	4.3	-1.9	1.4
O=C(CSc1nnc(CNC(=O)c2c(F)cccc2Cl)o1)Nc1ccccc1F	-15.7	-0.3	1.2	9.6	-4.2
COC(=O)C1CCCCN1C(=O)c1cc(COc2cccc3cnccc23)on1 (stereo not drawn)	-42.6*	1.9	22.9	-3.1	-6.3
Cc1ccc(NC(=O)Nc2ccccc2)cc1[N+](=O)[O-]	-33.2*	2.0	23.7	-7.0	-10.0
O=S(=O)(c1ccc(Cl)cc1)c1nc(-c2cccs2)oc1SCc1ccccc1F	-2.7	1.0	3.8	-3.9	-0.2
O=c1oc2cc(O)ccc2cc1-c1nc(-c2ccc(Cl)c(Cl)c2)cs1	7.2	19.0	45.7*	2.0	3.0
CCn1nc(C)cc1C(=O)N1CCCC(N2CCN(c3cccc(Cl)c3)CC2)C1 (stereo not drawn)	-53.7*	-0.6	2.7	-1.3	-10.9
CCOCCc1nnc(NC(=O)C(=O)c2cc(C)n(-c3ccc(C)c(C)c3)c2C)s1	0.1	0.0	2.0	-3.2	-1.2
Cc1ccc(C)c(Cn2cnc3c(cnn3C(C)(C)C)c2=O)c1	6.1	-0.1	40.8*	-3.5	-5.5
NC(=O)c1nc(-c2ccc(F)c(F)c2)nc2c1[nH]c(=O)n2-c1cccc(Cl)c1	1.8	1.0	4.7	1.5	-2.5
COc1ccc(NC(c2ccc(F)cc2)c2nnc(-c3ccccc3Cl)o2)cc1Cl (stereo not drawn)	9.0	0.2	3.3	-5.9	-0.4
CC(NCC(O)COCCC12CC3CC(CC(C3)C1)C2)c1ccccc1 (stereo not drawn)	56.4	0.7	169.5*	-1.0	12.4
CCc1nc2c(c(=O)c3ccccc3n2C)c(=O)n1C1CCCCCC1	-28.1	39.0*	194.8*	-9.8	-1.9
CC(=O)c1c(C)n(CC(=O)NCc2ccco2)c2ccccc12	8.6	-0.2	0.8	35.1*	-3.5
COc1ccc(-c2cn3c(n2)sc2cc(C(=O)Nc4ccc(C)c(C)c4)ccc23)cc1	4.5	0.1	8.6	-6.8	-4.2
COc1ccc(CCCc2nnc(SCC(=O)Nc3cccc(F)c3C)o2)cc1	5.3	-0.3	5.7	-4.0	-1.9
Cc1nn(-c2ccccc2)c(C)c1/C=C/C(=O)OCC(=O)N(C)C1CCS(=O)(=O)C1 (stereo not drawn)	-83.8*	0.6	2.2	3.6	-5.7
CCOc1cc(CNCCc2ccc(S(N)(=O)=O)cc2)cc(Cl)c1OCc1ccccc1	-16.0	-0.1	34.0*	12.4	-6.1
COc1ccc(OCC(=O)NC2CCCc3ccccc32)cc1 (stereo not drawn)	-3.5	-0.3	1.9	-2.4	-3.6
CC1=C(C(=O)Nc2cc(C)ccc2C)C2(CCCCCC2)OC1=O	7.3	1.3	-1.6	12.3	-1.2
CCN(CC)S(=O)(=O)c1ccc(Oc2ccc(S(=O)(=O)N(CC)CC)cc2)cc1	-26.3	2.1	30.7*	-2.0	-5.3
Cc1cc(C)c(-c2n[nH]c3c2C(c2ccccc2F)N(Cc2ccco2)C3=O)c(O)c1 (stereo not drawn)	30.8	1.4	5.0	8.0	0.1
N#C/C(=N\Nc1ccc(Cl)cc1)C(N)=S	-14.6	3.3	30.3*	-4.6	-3.0
SMILES	D1 antagonist	TRHR ag	D1 ag	TRHR PAM	D1 potentiator
OC(CN1CCN(c2cccc(Cl)c2)CC1)c1ccc(F)cc1 (stereo not drawn)	-20.8	-1.2	5.1	-1.8	-11.0
Cn1nnnc1SCCNCc1ccccc1OCc1ccc(Cl)cc1Cl	-10.0	1.1	12.8	-11.7	-2.2
CC(=O)Nc1ccc(Nc2ncnc3c2cnn3-c2ccc(C)cc2C)cc1	nt	-0.1	-1.9	-8.7	-4.2
CC(=O)Nc1cccc(C(=O)OCc2ccc(C(=O)Oc3ccc(Cl)cc3)cc2)c1	-32.0*	2.9	8.7	3.0	-6.9
CC(CCc1ccccc1)NC(=O)Cn1c(=O)nc(-c2ccccc2)c2cc(Cl)ccc21 (stereo not drawn)	7.2	-0.3	0.5	-0.9	-0.3
COc1ccccc1N1C(=O)C2C(C(=O)c3ccccc3)=NN(c3ccccc3)C2C1=O (stereo not drawn)	-18.1	18.0	35.3*	3.0	-0.4
CCS(=O)(=O)N1CCN(S(=O)(=O)c2ccc3ccccc3c2)CC1	-3.8	0.4	5.5	11.5	0.9
Cc1cccc(NS(=O)(=O)c2ccc3[nH]c4c(c3c2)CCCCCC4)c1	-87.1*	0.0	0.9	-1.6	-6.0
COc1ccccc1N1CCN(C(=O)C2CCN(S(=O)(=O)c3cn(C)cn3)CC2)CC1	-11.5	0.2	1.0	-1.5	-0.7
O=C(Nc1cccc(C(=O)N2CCCCCC2)c1)c1ccco1	-10.6	0.2	2.4	4.4	-0.6
CCOc1ccccc1N(CC(=O)N(C)Cc1ccccc1)S(=O)(=O)c1ccccc1	-37.4*	-0.3	9.3	8.2	-17.6
COc1ccccc1-c1noc(CSc2nnc(Cc3ccccc3)n2-c2ccc(C)c(C)c2)n1	1.8	0.3	3.8	-0.3	4.4
O=C(Nc1cccc(-c2nc3ccccc3[nH]2)c1)c1c(F)cccc1F	-15.1	-1.3	3.1	2.9	-2.2
CCOC(=O)/C(C#N)=C/c1ccc(-c2ccc(Br)cc2)o1	-21.5	9.3	9.9	36.8*	-1.1
O=C(Nc1ccc2c(c1)OCO2)c1cnn2c(C(F)(F)F)cc(-c3ccco3)nc12	1.6	-0.1	-1.1	1.2	0.5
COc1ccc2c(Sc3ccccc3)c(C(=O)N3CCC(C)CC3)[nH]c2c1	5.6	-0.1	1.4	0.5	3.3
O=C(/C=C/c1ccc([N+](=O)[O-])cc1)NCCSc1ccccc1	-30.2*	-0.1	12.5	9.7	-3.0
CC(=O)c1ccc(NC(=O)Nc2ccc(Cl)cc2)cc1	-35.2*	-0.5	29.9	-3.8	-5.2
C/C(=N\NC(=S)NCc1ccccc1)c1ccc(Br)cc1	15.8	0.6	3.7	5.4	1.2
O=C(Nc1ccc(CN2CCCCC2)cc1)c1cccc(F)c1	9.3	1.2	2.8	-2.6	-8.3
C=CCNC(=O)C1CC(=O)N(c2ccc(OCC(=O)Nc3ccc(C)cc3)cc2)C1 (stereo not drawn)	-30.9*	0.2	-0.1	3.5	-11.2
O=c1cc(-c2ccccc2)nc2c(-c3ccccc3)c(C(F)(F)F)[nH]n12	-31.2*	0.1	-1.2	-11.2	-9.8
O=C(CCN1C(=O)/C(=C/c2cccs2)SC1=S)Nc1ccccn1	-13.1	6.6	44.7*	0.3	-7.6
